Results on 30 compounds are retold here after PubChem BioAssay (NCI).

The panel holds about 83,000 compounds, 20% with a hit somewhere; the sample as a whole holds those more often.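 In brief: 96-well plates, 48 h treatment, single concentration, percent growth endpoint.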 Unmarked numbers belong to inactive results. Active and inactive are the calls of the source. Rule for the calls: active = growth percent below 10; inactive = the rest.

In the test the test system is TK-10 renal. In words: NCI-60 one-dose screen, 48 h (100 = growth as untreated, 0 = no growth, -100 = all killed). The following applies: 10 µM unless noted.
As to `Cc1ccc(NC(=O)c2ccc(CN3CCN(C)CC3)cc2)cc1Oc1ccc(-c2[nH]nc3ncnc(N)c23)cc1`, the growth is 110%. On to `CCCn1cnc2c(c1=N)C(c1ccc(Cl)cc1)c1sc3c(C)cccc3c1O2` (stereo not given), for which the growth is 93.3%. Next, `C=C(C=O)[C@@H]1CC[C@]2(C)[C@H](CC=C3[C@H]4[C@@H](C)[C@H](C)CC[C@]4(C(=O)OC)CC[C@]32C)[C@@]1(C)CCC#N`: 35.7%; `NC(N)=Nc1ccc(Oc2cccc(NC(N)=Nc3ccc(I)cc3F)c2)cn1`: 71.3%. To `Cc1occc1-c1nc2s/c(=C/c3ccc(-c4cc(C(F)(F)F)ccc4Cl)o3)c(=O)n2n1` belongs 114%; to `C[C@H]1c2[nH]c3ccccc3c2C[C@H]2C(=O)N(CCCCCCC(=O)NO)CC(=O)N21`, 90.3%. To `COc1ccc(-c2cc(-c3ccc(Cl)cc3)c(C#N)c(=O)n2Cc2ccc(C(=O)O)cc2)cc1` belongs 116%. As for `O=C1[C@H]2Cc3c([nH]c4ccccc34)[C@@H](c3ccc(Cl)cc3)N2C(=O)CN1C1CCN(Cc2ccccc2)CC1`, the growth was 82.3%. Consider `COc1cc(-c2nn(C(C)(C)C)cc2-c2ccnc(NCCCNS(=O)(=O)c3ccc(C)cc3)n2)ccc1Cl`, for which the growth was 65.2%. With `CCCCNNC(=O)c1ccc(-c2cccc(F)c2F)cc1`, the growth is 13.3%.

Consider `CC1(C)CC[C@]2(C(=O)N3CCOCC3)CC[C@]3(C)C(=CC[C@@H]4[C@@]5(C)C/C(=C/c6ccccn6)C(=O)C(C)(C)[C@@H]5CC[C@]43C)[C@@H]2C1`, for which the growth was 70.2%. For `O=S(=O)(NCCNc1nccc(-n2cnc3ccccc32)n1)c1ccc(Br)cc1`, the growth is 103%.

On to `CC1(C)CC[C@]23CC[C@]4(C)[C@H](CC[C@@H]5[C@@]6(C)CCCN(CO)C(C)(C)[C@@H]6CC[C@]54C)[C@H]2[C@H]1OC3`, for which the growth was 129%. As for `O=C1[C@H]2Cc3c([nH]c4ccccc34)[C@@H](c3ccc(Br)cc3)N2C(=O)CN1C1CCN(CC2CCCCC2)CC1`, the growth is -85.2% (active).

With `COc1ccc([C@H]2c3[nH]c4ccccc4c3C[C@H]3C(=O)N(C4CCN(Cc5c(Cl)cccc5Cl)CC4)CC(=O)N23)c(OC)c1`, the growth was 110%. With `NS(=O)(=O)c1ccc(Nc2nc(Nc3ccccc3)nc3nnc(SCC(=O)NC4CCCCC4)n23)cc1`, the growth is 104%. As to `O=C(NNc1nc2cc(F)ccc2n2c(CN3CCC(O)C3)ccc12)c1cnccn1` (stereo not given), the growth was 20.5%. Consider `CCN(CC)c1cn(-c2ccc(S(N)(=O)=O)cc2)nn1`, for which the growth is 103%. Turning to `O=[N+]([O-])c1cc(/C=N/Nc2nc(N/N=C/c3ccc(Cl)c([N+](=O)[O-])c3)nc(N3CCCCC3)n2)ccc1Cl`, the growth is 93.8%. For the compound `CC(=O)Nc1cccc(Nc2nc(N[C@@H](C)c3ccccc3)c3ccccc3n2)c1`, the growth was 54.1%. On to `COc1ccc(COc2ccc(/C=C3\C(=O)Nc4ccccc43)cc2OC)cc1`, for which the growth was 113%. As for `CCNC(=O)Oc1ccc(/C(=C(/C)c2ccccc2)c2ccc(OCCN3CCCCCC3)cc2)cc1`, the growth is 66.5%. `COc1cc(/C=N/NC(=O)c2cn(C3CC3)c3c(OC)c(N4CC5CCCNC5C4)c(F)cc3c2=O)ccc1O` (stereo not given): the growth was 119%. In the case of `CC(C)c1ccc(NCc2cn(-c3ccc(C(=O)O)cc3)nc2-c2cc(C(F)(F)F)cc(C(F)(F)F)c2)cc1`, the growth was 118%. With `C[C@@H]1C[C@H]2C(=O)O[C@@H](C)C(NC(=O)[C@H](Cc3cc(F)cc(F)c3)NC(=O)Nc3ccc(Cl)cc3F)C(=O)N3CCC[C@H]3C(=O)N3CCCC[C@H]3C(=O)N[C@@H](CO)C(=O)N2C1` (stereo not given in full), the growth is 54.7%. `CC(=O)O[C@@H]1C(=O)N(c2cnccn2)[C@H]1c1ccccc1[N+](=O)[O-]`: the growth is 79.3%. To `C=C1CC[C@@H]2[C@]3(C)COC(c4ccccc4)O[C@@H]3CC[C@@]2(C)[C@@H]1C/C=C1/C(=O)OC[C@H]1O` (stereo not given in full) belongs 109%; to `Nc1nc(-c2cccc([N+](=O)[O-])c2)c(N=Nc2cccc([N+](=O)[O-])c2)s1`, 7.2% (active); to `Nc1cc(F)ccc1NC(=O)c1ccc(NC(=O)C/C=C/c2cccnc2)cc1`, 52.9%. `CCc1nn2c(C)cc(C)nc2c1Cc1ccc(/C=C/CN2CCN(CCOCCOCCN3CCN(C/C=C/c4ccc(Cc5c(CC)nn6c(C)cc(C)nc56)cc4)CC3)CC2)cc1`: the growth is 103%.
